From PubChem BioAssay
Active and inactive are the calls of the source. Unless noted, the rule behind the calls is not given here.

How the values were obtained:
[1] = anti-His antibody binders, primary screen, artefact control for SMM control protein annotation, biochemical, small-molecule microarray, 635 nm fluorescence (AID 1128); settings: anti-His Alexa647 antibody binding, higher = more signal;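 note: score merges feature fluorescence with signal-to-noise for each printed compound spot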
[2] = system: Human papillomavirus type 1a E7 protein (residues 1-88); test: HPV1a E7 small-molecule binders, primary screen, biochemical, small-molecule microarray, residues 1-88, 635 nm (AID 1129); settings: small-molecule microarray binding, fluorescence 635 nm; higher = more signal
[3] = biological target: Focal adhesion kinase 1 (Homo sapiens) (UniProt Q05397); test: small-molecule microarray binders of FAK, primary screen, biochemical, 635/667 nm fluorescence, BSA, DTT (AID 1130); settings: PTK2 binding, 635 nm fluorescence, higher = more signal;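 note: composite of spot emission at 667 nm and signal to noise over triplicate slides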
[4] = system: Fibrinogen (Alexa647-labelled); test: fibrinogen binders on compound microarrays, profiling panel, artefact control for SMM control-protein annotation, biochemical, small-molecule microarray, 635/667 nm fluorescence (AID 1131); settings: fibrinogen-A647 binding fluorescence, higher = more signal;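 note: z-score merges 667 nm fluorescence with per-spot signal-to-noise over triplicate slides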
[5] = biological target: Follistatin (Homo sapiens) (UniProt P19883); test: follistatin binders on small-molecule microarrays, primary screen, biochemical, small-molecule microarray, 635/667 nm fluorescence (AID 1132); settings: FST binding, 635 nm fluorescence, higher = more signal
[6] = biological target: Fibroblast growth factor 2 (Homo sapiens) (UniProt P09038); test: FGF2 binders on small-molecule microarrays, primary screen, biochemical, small-molecule microarray, 635/667 nm fluorescence (AID 1133); settings: small-molecule microarray binding, FGF2, fluorescence 635/667; higher = more signal
[7] = mitochondrial membrane potential change in A549 cells, profiling panel, cell-based, JC-1 fluorescence, basal, 24 h, 100 nL (AID 1138); settings: higher = more signal;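 note: A549 lung adenocarcinoma cells under basal conditions with no added stimulus; test concentration not given here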
Lefty1 = Lefty1 binders on small-molecule microarrays, primary screen, biochemical, small-molecule microarray, 635/667 nm fluorescence (AID 1139); settings: small-molecule microarray binding, fluorescence 635/667; higher = more signal
[8] = system: wheat germ agglutinin (Triticum aestivum), Alexa647-labelled; test: wheat germ agglutinin binders on compound microarrays, profiling panel, artefact control for SMM control-protein annotation, biochemical, small-molecule microarray, 635/667 nm fluorescence (AID 1140); settings: WGA-A647 binding, 635 nm fluorescence, higher = more signal;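 note: score merges 667 nm feature emission with signal to noise over triplicate slides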
[9] = biological target: Luciferin 4-monooxygenase (Photinus pyralis) (UniProt P08659); test: firefly luciferase enzyme inhibitors, primary screen, biochemical, luminescence, purified enzyme, 2006 set (AID 1141); settings: SteadyGlo luminescence, 30 min, higher = more signal, called active from +8 up or from −8 down;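 note: cell-free assay with purified firefly luciferase at 100 ng per well in PBS; test concentration not given here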
[10] = system: Wnt5a (protein binding on small-molecule microarray); test: Wnt5a binders on small-molecule microarray, primary screen, biophysical, 635/667 nm fluorescence (AID 1142); settings: 635 nm fluorescence, higher = more signal;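 note: fluorescence read at 667 nm with signal to noise per printed feature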
[11] = cell viability in Huh7 cells, primary screen, cytotoxicity control for HCV replication inhibitor project, CellTiter-Glo luminescence, basal, 48 h (AID 1143); settings: Huh7 HCV replicon, higher = more signal, called active from +8 up or from −8 down;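 note: Huh7 hepatoma cells carrying a hepatitis C replication reporter with no stimulus; test concentration not given here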
[12] = P. aeruginosa biofilm formation inhibitors, primary screen, PAO1 strain, BacTiter-Glo luminescence, LB-PBS (AID 1144); settings: 12 h, higher = more signal
[13] = CREB reporter modulators without forskolin, primary screen, cell-based, PC12, CRE-LacZ reporter, unstimulated (AID 1145); settings: no forskolin, luminescence, 4.5 h, higher = more signal, called active from +8 up or from −8 down
[14] = CREB reporter modulators under forskolin, primary screen, cell-based, PC12, CRE-LacZ reporter, forskolin-stimulated (AID 1146); settings: luminescence, 4.5 h, higher = more signal, called active from +8 up or from −8 down;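 note: PC12 cells with 6xCRE LacZ reporter stimulated by forskolin 10 µM; beta-galactosidase reporter signal reflecting CREB driven transcription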
[15] = biological target: Streptavidin (Streptomyces avidinii) (UniProt P22629); test: streptavidin binders on small-molecule microarray, primary screen, artefact control for SMM compound annotation, biophysical, 635/667 nm fluorescence (AID 1147); settings: streptavidin binding, higher = more signal;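 note: signal reflects streptavidin binding to arrayed compounds as a control protein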
[16] = small-molecule binders of probe aInhba, primary screen, biochemical, small-molecule microarray, 635/667 nm fluorescence (AID 1148); settings: higher = more signal;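 note: score merges 667nm spot fluorescence with signal-to-noise for antibody binding to printed compounds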
Torsin-1A (Homo sapiens) [17] = biological target: Torsin-1A (Homo sapiens) (UniProt O14656); test: torsin A binders from cell lysate, primary screen, small-molecule microarray, wild-type, 635/667 nm (AID 1149); settings: COS7 hTOR1A-WT lysate, 635 nm fluorescence, higher = more signal
Torsin-1A (Homo sapiens) [18] = biological target: Torsin-1A (Homo sapiens) (UniProt O14656); test: small-molecule binders of mutant TOR1A in lysate, primary screen, cell lysate, small-molecule microarray, COS7 lysate, 635/667 nm fluorescence (AID 1150); settings: COS7 hTOR1A mutant lysate, 635 nm fluorescence, higher = more signal;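 note: score pools 667 nm emission and signal to noise measuring lysate protein binding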
[19] = system: Sonic hedgehog protein (Shh); test: small-molecule binders of Shh protein, primary screen, biochemical, small-molecule microarray, 635/667 nm fluorescence (AID 1151); settings: small-molecule microarray binding, 635 nm fluorescence; higher = more signal;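 note: Shh protein binding to compounds spotted on small-molecule microarray slides; score combines spot fluorescence intensity with signal-to-noise across triplicate slides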

Sequence of Follistatin (Homo sapiens) (P19883 whole entry, looked up): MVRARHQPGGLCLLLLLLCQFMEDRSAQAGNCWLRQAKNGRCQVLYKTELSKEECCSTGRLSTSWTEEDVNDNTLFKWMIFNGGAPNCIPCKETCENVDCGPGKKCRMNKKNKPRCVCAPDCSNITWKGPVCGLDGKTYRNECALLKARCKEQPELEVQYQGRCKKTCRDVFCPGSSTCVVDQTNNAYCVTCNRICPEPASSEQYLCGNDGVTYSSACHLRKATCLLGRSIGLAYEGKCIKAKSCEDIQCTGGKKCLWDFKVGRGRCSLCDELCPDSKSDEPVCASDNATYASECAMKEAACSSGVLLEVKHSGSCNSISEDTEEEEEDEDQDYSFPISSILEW
Sequence of Streptavidin (Streptomyces avidinii) (P22629 whole entry, looked up): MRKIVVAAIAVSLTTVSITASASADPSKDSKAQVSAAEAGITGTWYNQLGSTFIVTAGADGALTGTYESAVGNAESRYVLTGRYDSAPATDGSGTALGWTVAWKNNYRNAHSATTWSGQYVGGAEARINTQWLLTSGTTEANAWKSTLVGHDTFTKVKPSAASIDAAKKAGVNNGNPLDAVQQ
Sequence of Luciferin 4-monooxygenase (Photinus pyralis) (P08659 whole entry, looked up): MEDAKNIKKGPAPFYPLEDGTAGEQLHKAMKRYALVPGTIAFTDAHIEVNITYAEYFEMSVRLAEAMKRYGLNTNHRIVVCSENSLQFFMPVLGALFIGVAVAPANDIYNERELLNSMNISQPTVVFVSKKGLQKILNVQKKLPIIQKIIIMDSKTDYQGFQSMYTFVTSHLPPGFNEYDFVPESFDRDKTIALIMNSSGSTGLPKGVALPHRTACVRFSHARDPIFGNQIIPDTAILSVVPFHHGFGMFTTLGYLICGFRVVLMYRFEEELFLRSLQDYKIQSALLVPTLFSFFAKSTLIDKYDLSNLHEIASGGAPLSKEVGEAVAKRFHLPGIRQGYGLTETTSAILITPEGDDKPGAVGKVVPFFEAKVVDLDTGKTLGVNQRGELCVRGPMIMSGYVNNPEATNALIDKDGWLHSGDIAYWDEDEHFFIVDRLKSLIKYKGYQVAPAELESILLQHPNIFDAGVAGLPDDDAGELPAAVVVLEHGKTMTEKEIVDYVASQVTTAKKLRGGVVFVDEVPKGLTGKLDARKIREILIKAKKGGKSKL
Sequence of Torsin-1A (Homo sapiens) (O14656 whole entry, looked up): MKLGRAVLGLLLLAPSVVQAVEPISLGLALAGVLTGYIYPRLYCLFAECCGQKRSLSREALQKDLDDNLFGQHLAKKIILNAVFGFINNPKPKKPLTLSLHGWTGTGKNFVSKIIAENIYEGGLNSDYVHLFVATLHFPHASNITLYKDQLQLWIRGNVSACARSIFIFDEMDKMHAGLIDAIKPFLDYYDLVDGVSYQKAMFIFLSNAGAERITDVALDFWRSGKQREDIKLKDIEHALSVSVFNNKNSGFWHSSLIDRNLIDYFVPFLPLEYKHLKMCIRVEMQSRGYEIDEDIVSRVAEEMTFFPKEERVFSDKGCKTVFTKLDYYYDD
Sequence of Fibroblast growth factor 2 (Homo sapiens) (P09038 whole entry, looked up): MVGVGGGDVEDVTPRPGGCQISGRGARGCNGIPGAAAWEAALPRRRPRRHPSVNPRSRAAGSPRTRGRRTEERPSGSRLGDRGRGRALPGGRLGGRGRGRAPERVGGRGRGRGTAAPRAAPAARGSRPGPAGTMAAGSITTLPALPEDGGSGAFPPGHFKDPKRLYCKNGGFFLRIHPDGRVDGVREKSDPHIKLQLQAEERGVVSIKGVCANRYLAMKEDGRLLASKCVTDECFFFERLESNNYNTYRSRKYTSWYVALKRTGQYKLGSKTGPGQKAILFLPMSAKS
Sequence of Focal adhesion kinase 1 (Homo sapiens) (Q05397 whole entry, looked up): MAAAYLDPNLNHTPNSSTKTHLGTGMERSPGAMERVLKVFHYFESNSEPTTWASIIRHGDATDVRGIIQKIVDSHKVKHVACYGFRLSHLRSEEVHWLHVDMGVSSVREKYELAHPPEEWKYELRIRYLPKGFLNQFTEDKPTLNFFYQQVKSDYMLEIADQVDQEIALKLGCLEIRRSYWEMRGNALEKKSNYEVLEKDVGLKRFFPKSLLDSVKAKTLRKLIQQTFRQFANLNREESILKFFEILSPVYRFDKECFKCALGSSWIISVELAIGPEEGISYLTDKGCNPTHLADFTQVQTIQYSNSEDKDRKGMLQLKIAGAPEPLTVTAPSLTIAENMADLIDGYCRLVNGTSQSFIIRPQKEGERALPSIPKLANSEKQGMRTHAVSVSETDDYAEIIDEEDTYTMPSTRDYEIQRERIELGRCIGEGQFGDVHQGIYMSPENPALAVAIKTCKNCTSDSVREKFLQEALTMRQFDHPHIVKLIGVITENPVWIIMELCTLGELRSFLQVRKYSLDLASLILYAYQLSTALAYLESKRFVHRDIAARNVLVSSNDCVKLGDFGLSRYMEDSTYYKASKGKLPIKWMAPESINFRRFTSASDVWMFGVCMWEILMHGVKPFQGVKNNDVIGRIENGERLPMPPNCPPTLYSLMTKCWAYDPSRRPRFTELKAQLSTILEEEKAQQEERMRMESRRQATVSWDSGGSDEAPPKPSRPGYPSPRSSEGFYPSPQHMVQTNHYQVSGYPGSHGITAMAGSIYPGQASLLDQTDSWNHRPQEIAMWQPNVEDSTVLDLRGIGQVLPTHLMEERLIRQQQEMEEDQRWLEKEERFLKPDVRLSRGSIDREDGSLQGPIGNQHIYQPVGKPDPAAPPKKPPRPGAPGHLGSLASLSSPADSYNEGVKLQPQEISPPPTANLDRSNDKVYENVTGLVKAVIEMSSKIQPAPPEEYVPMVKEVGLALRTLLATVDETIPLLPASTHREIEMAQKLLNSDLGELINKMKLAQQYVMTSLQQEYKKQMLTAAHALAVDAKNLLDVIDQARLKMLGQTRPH

Row | SMILES | composite z-score [1] | composite z-score [2] | composite z-score [3] | composite z-score [4] | composite z-score [5] | composite z-score [6] | z-score [7] | composite z-score (Lefty1) | composite z-score [8] | z-score [9] | composite z-score [10] | z-score [11] | z-score [12] | z-score [13] | z-score [14] | composite z-score [15] | composite z-score [16] | composite z-score (Torsin-1A (Homo sapiens) [17]) | composite z-score (Torsin-1A (Homo sapiens) [18]) | composite z-score [19]
1 | COc1ccc(C(=O)Nc2ccc(CN3C(=O)[C@]4(O[C@H](CC(=O)N5CCC[C@H]5CO)[C@@H]([Si](C)(C)c5ccc(OC)cc5)[C@@H]4C)c4ccccc43)cc2)cc1 | 1.91 | 1.15 | 0.297 | 0.81 | 1.06 | 1.44 | 0.195 | 0.942 | 0.601 | -1.08 (inactive) | 0.156 | -4.81 (inactive) | -0.00818 (inactive) | 2.62 (inactive) | 0.124 (inactive) | 0.111 | 0.0785 | 0.585 | 0.421 | 2.05
2 | COCCOC(=O)N1C(=O)[C@@]2(c3ccccc31)[C@H](c1ccc(OCCO)cc1)N1[C@H](c3ccccc3)[C@H](c3ccccc3)OC(=O)[C@H]1[C@@H]2C(=O)N1CCc2cc(OC)c(OC)cc2C1 | 2.41 | 1.2 | 0.85 | 0.958 | 1.3 | 1.38 | -0.0272 | 1.35 | 1.17 | -0.603 (inactive) | 0.349 | -2.12 (inactive) | -1.28 (inactive) | 0.623 (inactive) | 2.12 (inactive) | 0.743 | 0.505 | 0.518 | 0.153 | 1.84
3 | CC1CC/C=C\[C@H]2OC34C=CCN(c5ccc6ccccc6c5)C(=O)[C@H]3N(CCO)C(=O)[C@@H]4C2C(=O)O1 (stereo not given in full) | -0.9 | -0.898 | -0.645 | -0.0601 | -0.839 | -0.467 | -0.245 | -0.708 | 1.03 | 0.288 (inactive) | 0.451 | -0.929 (inactive) | 0.282 (inactive) | -0.35 (inactive) | 0.289 (inactive) | -0.818 | 0.0301 | -1.34 | 0.652 | 0.0032
4 | Cc1ccc(S[C@]2(C(=O)O)CC(=O)N(Cc3ccccc3C(F)(F)F)[C@@H]2c2ccc(CO)cc2I)cc1 | 0.275 | 0.0179 | -0.0066 | 0.0184 | 0.0699 | 0.511 | 0.348 | -0.781 | 0.75 | -0.499 (inactive) | 0.192 | -1.03 (inactive) | 0.586 (inactive) | -0.619 (inactive) | 1.81 (inactive) | -0.584 | -0.193 | -0.46 | 1.98 | 0.0365
5 | COC(=O)C[C@H]1O[C@@H](CCc2ccccc2)[C@@H](C)[C@@H]1[Si](C)(C)c1ccc(OC)cc1 | -0.608 | -1.35 | 0.217 | -0.755 | 0.0222 | -0.187 | 1.57 | -0.105 | -0.359 | 0.301 (inactive) | 0.0073 | -1.76 (inactive) | 0.315 (inactive) | -0.87 (inactive) | -0.687 (inactive) | -0.604 | -0.0963 | -0.247 | -0.23 | -0.243
